# Measured values as given in ChEMBL document CHEMBL3988442, “University of Dundee, Small-Polar-MMV Screening Library” (2021).
# In all, about 48,000 compounds went through this assay and about 13,000 (27%) showed an effect of 50% or more. Some of the results follow.
# Tested on: Wolbachia pipientis
# Assay: Anti-Wolbachia Cell-Based Screen
# Format: functional
# Parameters: scale not given: in the data most compounds retested in dose-response had high values
# Conditions: 5 µM
row,Compound,Percent Effect
1,COc1ccc(Nc2nc3c(C)nn(C)c3c(=O)n2C)c(OC)c1,-1.628%
2,Cc1ccc(CN2CC(C(=O)Nc3ccccc3)C3(CCOCC3)C2)o1.O=C(O)C(F)(F)F (stereo unspecified),17.76%
3,O=C(NCc1cccnc1N1CCCCC1)c1ccc2c(c1)OCO2,108.4%
4,O=C(c1ccc2occc2c1)N1CCC(C(=O)O)(n2cccn2)CC1,17.51%
5,CC(=O)NCC(=O)N1C[C@@H]2CC[C@H](Oc3ccccc3Cl)[C@@H]2C1,95.47%
6,Cc1occc1-c1nc(NC2CCCC2)ncc1-c1ccccn1,77.82%
7,Cc1cc(S(=O)(=O)NCC(O)c2sccc2C)ccc1F (stereo unspecified),4.369%
8,CCCc1cc(C(=O)NCCn2nc3ccccn3c2=O)[nH]n1,0.6756%
9,Cc1nn(C)c(Cl)c1C1CCCN1C(=O)c1ccc(N(C)C)nn1 (stereo unspecified),-10.16%
10,O=C(C1CCCc2[nH]ncc21)N1CCCCCC1 (stereo unspecified),7.18%
11,CC(=O)Nc1nc(C(=O)N2CCCC(n3ccnc3)C2)cs1 (stereo unspecified),-0.04658%
12,Cn1ccc(NCc2cc3cc(F)ccc3o2)n1,107%
13,CC(C)NC(=O)C1CN(C(N)=O)Cc2ccnn2C1 (stereo unspecified),-7.077%
14,O=C(CN(Cc1ccco1)C1CC1)N1CCCCCC1,130.6%
15,CCn1ncc2c1C(COCC1CC1)CN(c1ccc(C)nn1)C2.O=C(O)C(F)(F)F.O=C(O)C(F)(F)F (stereo unspecified),84.42%
16,CN(C)CCN1CC2(CCCN(c3ccc(Cl)cn3)C2)CCC1=O (stereo unspecified),-8.264%
17,Cc1nc2sccn2c1C(=O)N1CCc2c(nc(N(C)C)[nH]c2=O)C1,14.79%
18,COCCNC(=O)c1ccoc1CN1c2ccccc2CC1C (stereo unspecified),-13.79%
19,O=C(NCc1ccc2c(c1)OCO2)N1CCCC2(C1)OCCO2,2.082%
20,N#Cc1ccc(Nc2nc3c(s2)C(=O)CN(CC2CC2)C3)cc1,122.3%
21,O=C(c1csc(C2CC2)n1)N1CCCC1Cn1cccn1 (stereo unspecified),109.4%
22,Cn1ccc2cc(CC3COCCN(C(=O)c4ccccn4)C3)ccc21 (stereo unspecified),118.8%

row,Compound,Percent Effect
1,Cc1cc(C)n(-c2cccc(NC(=O)N3CCC[C@@H]3CO)c2)n1,-12.47%
2,CCCc1nc(C)c(C(=O)NC2CCN(CC(N)=O)CC2)s1,7.483%
3,CCN(c1ccccc1)S(=O)(=O)c1cc(C(=O)O)cc2c1CCC2,1.015%
4,Cc1ncncc1C(=O)N1C[C@H]2CC[C@@H]1CN(C(=O)c1ccncc1)C2,-6.558%
5,Cn1cc2c(n1)C(CNC1CCOCC1)OCC2.O=C(O)C(F)(F)F (stereo unspecified),-8.385%
6,CN(C)C(CNCc1nc(-c2ccsc2)no1)c1cccc(F)c1 (stereo unspecified),29.87%
7,CCN(Cc1ccoc1)C(=O)c1cc(S(N)(=O)=O)c(C)o1,-22.47%
8,CCCn1cnnc1CN(C)C(=O)C1CCCN(C2CCN(C)CC2)C1 (stereo unspecified),120.4%
9,COc1ccnc(NC2CCN(CC(=O)N3CCCC3)CC2)n1,-3.698%
10,O=C1CC[C@@H](C(=O)N2CCc3[nH]nc(COc4cccc(Cl)c4)c3C2)N1,3.497%
11,COC[C@]1(O)CCN(C(=O)c2ccc(CN(C)C)o2)CC1(C)C,-8.345%
12,CCC(NC(=O)CS(=O)(=O)C1CCCC1)c1cc(F)ccc1F (stereo unspecified),-16.07%
13,Cl.O=S1(=O)CCC(NCCn2cncc2-c2ccc3c(c2)CCCO3)C1 (stereo unspecified),81.24%
14,Cc1cc(C(=O)N2CCC3(CC2)C(=O)NCCN3CC(C)C)c(C)o1,4.806%
15,CC(Nc1ccc(CCN2CCOCC2)cc1)C(=O)N(C)CCC#N (stereo unspecified),7.396%
16,CCN1CCC(N2CCN(c3cc(-c4nc(C)no4)ccn3)CC2)CC1,10.41%
17,Cc1cc(NC(=O)N2CCN(c3cccs3)CC2)ccc1C(N)=O,6.081%
18,Cc1noc(C)c1CSCc1csc(CS(C)(=O)=O)n1,94.77%
19,CC(C)C1CN(S(C)(=O)=O)CCCN1Cc1ccc(F)cc1 (stereo unspecified),3.687%
20,CCOc1c(Br)cc(/C=C/c2ncc(C(=O)O)s2)cc1OC,109.6%
21,CC(=O)N[C@@H]1CN(Cc2ccccc2C(=O)O)C[C@H]1C(C)C,-2.27%
22,O=S(=O)(N1CCCCCC1)N1CCN(Cc2ccc(F)cc2Br)CC1,6.465%

row,Compound,Percent Effect
1,Cc1ccc(OCCCNC(=O)C(C)Sc2nncn2C)cc1 (stereo unspecified),-12.11%
2,CC(NC(=O)N1CCN(c2ccc(Cl)cc2)CC1)C(=O)N1CCSCC1 (stereo unspecified),-1.833%
3,CCC(C(=O)NCCc1nc(C)cc(C(F)(F)F)n1)n1cccn1 (stereo unspecified),110%
4,CCOc1ccc(NCc2cnc(N3CCN(C)CC3)nc2)cn1,-2.404%
5,O=C(NCCC1CN(Cc2cccnc2)CCO1)c1ccsc1 (stereo unspecified),-9.218%
6,Cc1nnc(-c2cccc(N3CCC(NC(C)CC(C)C)CC3)c2)s1 (stereo unspecified),13.1%
7,Cn1c(Cl)cnc1CN1CCCC1c1ccc2c(c1)OCCO2 (stereo unspecified),-20.61%
8,Cc1ccc2[nH]c([C@H]3CCN(CC4CCCCC4)C3)nc2c1,2.151%
9,COc1cccnc1NC(=O)c1ccc(COCC(F)(F)F)cc1,77.14%
10,CCn1cncc1CN1CCN(CC2(c3ccc(C)cc3)CC2)CC1.Cl,124%
11,CCOc1cc(F)ccc1NC(=O)N(C(C)CS(C)(=O)=O)C1CC1 (stereo unspecified),-6.232%
12,Cc1ccc(N2CCC3(CC2)CNC(=O)CO3)nn1.O=C(O)C(F)(F)F,10.91%
13,c1ccc(C2CCCCN2Cc2nc(-c3cnccn3)no2)nc1 (stereo unspecified),12.62%
14,O=C(Nc1ccccc1OC1CCOC1)c1[nH]nc2c1CCCC2 (stereo unspecified),13.6%
15,CC(O)CN1CCC(CNCCOCC(F)(F)F)CC1 (stereo unspecified),8.822%
16,COCC1CCCN(c2cncc(OCc3ccccc3)n2)C1 (stereo unspecified),88.62%
17,Cn1cc(Cl)c(C(=O)N2CCCN(C3Cc4ccccc4C3)CC2)n1,3%
18,Cc1nnc(CN2CCOC(c3ccc(Cl)cc3)C2)o1 (stereo unspecified),-9.345%
19,O=C(NCC(O)c1ccc(F)cc1F)c1cccc(F)c1 (stereo unspecified),-1.094%
20,CCNC(=O)[C@@H]1C[C@H](N)CN1c1cc(C(F)(F)F)nc(N2CCCC2)n1,-17.39%
21,Cn1cnnc1S(=O)(=O)C1CCN(S(=O)(=O)C2CC2)CC1,-4.739%
22,N#Cc1ncn(CCS(=O)(=O)c2ccc(Br)cc2)n1,14.03%

row,Compound,Percent Effect
1,Cc1nnc(C(C)Nc2ccc(OCCc3ccccc3)nc2)o1 (stereo unspecified),-0.9062%
2,Cc1ccccc1CC(=O)N(C)C1CCN(c2ccccn2)CC1,-4.877%
3,CNS(=O)(=O)CC(=O)N1CCC(c2ccc(F)c(F)c2)CC1,-2.799%
4,Cl.Cl.FC(F)(F)c1cccc(-c2c[nH]c(C3CCCN3)n2)c1 (stereo unspecified),-28.55%
5,Cc1nc(C)n(CC2CCCN2c2ccnc(-c3ccccc3)n2)n1 (stereo unspecified),6.693%
6,Cc1nn(C)cc1CN1CCc2nc(-c3cccnc3)nc(O)c2C1,87.93%
7,CCc1noc(C(C)N2CCN(Cc3noc(C)n3)CC2)n1 (stereo unspecified),-22.55%
8,Cc1nn(CN(Cc2ccsc2)C2CC2)c(=O)c2noc(C)c12,0.1409%
9,Cc1ccc(S(=O)(=O)N2CCC(N3CCCCC3)CC2)cc1C,2.331%
10,CN1CC(=O)N(c2cccc(F)c2)CC12CCN(S(=O)(=O)C1CC1)C2.O=C(O)C(F)(F)F (stereo unspecified),-1.497%
11,COc1ccc2c(c1)OC1(CCN(Cc3ccc(C)cc3)CC1)CC2=O,104.7%
12,CC(=O)Nc1ccc(CN2CCCC(c3cc4ncccc4[nH]3)C2)cc1 (stereo unspecified),130.8%
13,c1ccc(CCn2cc(-c3nc(CN4CCOCC4)no3)nn2)cc1,7.795%
14,CN(C)c1nccc(-c2c[nH][nH]c2=O)n1,105.1%
15,COCCCC1CCCCN1C(=O)c1ccc(SCCO)cc1 (stereo unspecified),-1.649%
16,CS(=O)(=O)NCCCNc1ccc(C(F)(F)F)cc1C#N,-7.983%
17,CCN(CC)S(=O)(=O)N1CCC(c2c(C(N)=O)sc3ccccc23)C1 (stereo unspecified),158.5%
18,Cc1c(CN2CCCC2(C)C(=O)N2CCOCC2)cnn1C (stereo unspecified),169.3%
19,Cc1ncsc1CCN(C)C(=O)CN1CC2(CCNCC2)OC1=O,-5.863%
20,Cc1cc(C)cc(-c2cccc(CC3(C(=O)O)CCOCC3)c2)c1,-21.94%
21,CC(C)NC(=O)N[C@H]1C[C@@H](c2nc(-c3ccncc3)no2)N(C)C1,-7.5%
22,CC(C)CN(C)c1ccc(C(=O)N2CCCC2c2cnn(C)c2)cn1 (stereo unspecified),-4.627%

row,Compound,Percent Effect
1,O=C(c1cccs1)N1CCc2c(nc(N3CCCCC3)[nH]c2=O)C1,121.5%
2,CN(C)CCNC(=O)Cn1cnc2cc(NC(=O)C3CC3)ccc21,109.1%
3,Cc1cc(-c2ccc(=O)n(CCNC(=O)C3CCC3)n2)c(C)o1,82.02%
4,O=C1CC(NCc2ccc(OC(F)F)cc2)CN1Cc1cccc(F)c1 (stereo unspecified),2.286%
5,CC(C)(C)c1ncc(C(=O)N2CCN(C(=O)c3ccc[nH]3)CC2)c(O)n1,-10.28%
6,CCn1c(C2CCCN(Cc3cc(C)cc(C)c3)C2)nn(C)c1=O (stereo unspecified),14.99%
7,CCCN(C)C(=O)c1ccc2c(c1)[nH]c(=O)n2CCOCC,-27.89%
8,CO[C@H]1CCN(C2CCOCC2)C[C@@H]1Cc1ccccc1.O=C(O)C(F)(F)F,-3.139%
9,COc1c2ccc(C(=O)NCCCn3ncccc3=O)cc2nn1C,16.19%
10,CCN1CCC(NC(=O)CN2CCCC2Cn2cncn2)CC1 (stereo unspecified),1.475%
11,O=C(CCNS(=O)(=O)c1cccnc1)N1CCCCC1,-5.593%
12,Cc1[nH]ccc1C(=O)N1CCCC(c2nccn2Cc2cscn2)C1 (stereo unspecified),-11.42%
13,COC[C@H]1CCC[C@]12CN(S(=O)(=O)c1cccs1)CCO2,-5.962%
14,CCN1CCCC(C)(C(=O)NCCc2nnc(C)[nH]2)C1 (stereo unspecified),0.7717%
15,O=C(Cc1ccc(F)cc1)NS(=O)(=O)c1ccc(F)c(F)c1,-8.123%
16,CC(NC(=O)CCc1cccs1)c1nnc2n1CCC2 (stereo unspecified),-2.805%
17,COc1ccccc1C(O)Cn1cc(C(=O)NCc2ccco2)nn1 (stereo unspecified),-0.6679%
18,Cc1noc([C@]23COC[C@H]2CN(S(=O)(=O)N(C)C)C3)n1,-12.17%
